# Assay results as given in article PMC4336329 (PLoS ONE, 2015).
# About 14,000 (4.5%) of roughly 310,000 compounds showed an effect of 50% or more. Effects have a minus sign here. Only a selection was taken, and strong results are over-represented in it overall.
# Molecular target: human ether-à-go-go-related gene (hERG) potassium channel (human, UniProt Q12809)
# Assay: primary screen, population patch clamp on CHO cells stably expressing hERG; higher = less effect of the substance
# 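Further: peak tail current of the secondary pulse compared with the same well before compound.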
# human ether-à-go-go-related gene (hERG) potassium channel, sequence (Q12809 whole entry, looked up): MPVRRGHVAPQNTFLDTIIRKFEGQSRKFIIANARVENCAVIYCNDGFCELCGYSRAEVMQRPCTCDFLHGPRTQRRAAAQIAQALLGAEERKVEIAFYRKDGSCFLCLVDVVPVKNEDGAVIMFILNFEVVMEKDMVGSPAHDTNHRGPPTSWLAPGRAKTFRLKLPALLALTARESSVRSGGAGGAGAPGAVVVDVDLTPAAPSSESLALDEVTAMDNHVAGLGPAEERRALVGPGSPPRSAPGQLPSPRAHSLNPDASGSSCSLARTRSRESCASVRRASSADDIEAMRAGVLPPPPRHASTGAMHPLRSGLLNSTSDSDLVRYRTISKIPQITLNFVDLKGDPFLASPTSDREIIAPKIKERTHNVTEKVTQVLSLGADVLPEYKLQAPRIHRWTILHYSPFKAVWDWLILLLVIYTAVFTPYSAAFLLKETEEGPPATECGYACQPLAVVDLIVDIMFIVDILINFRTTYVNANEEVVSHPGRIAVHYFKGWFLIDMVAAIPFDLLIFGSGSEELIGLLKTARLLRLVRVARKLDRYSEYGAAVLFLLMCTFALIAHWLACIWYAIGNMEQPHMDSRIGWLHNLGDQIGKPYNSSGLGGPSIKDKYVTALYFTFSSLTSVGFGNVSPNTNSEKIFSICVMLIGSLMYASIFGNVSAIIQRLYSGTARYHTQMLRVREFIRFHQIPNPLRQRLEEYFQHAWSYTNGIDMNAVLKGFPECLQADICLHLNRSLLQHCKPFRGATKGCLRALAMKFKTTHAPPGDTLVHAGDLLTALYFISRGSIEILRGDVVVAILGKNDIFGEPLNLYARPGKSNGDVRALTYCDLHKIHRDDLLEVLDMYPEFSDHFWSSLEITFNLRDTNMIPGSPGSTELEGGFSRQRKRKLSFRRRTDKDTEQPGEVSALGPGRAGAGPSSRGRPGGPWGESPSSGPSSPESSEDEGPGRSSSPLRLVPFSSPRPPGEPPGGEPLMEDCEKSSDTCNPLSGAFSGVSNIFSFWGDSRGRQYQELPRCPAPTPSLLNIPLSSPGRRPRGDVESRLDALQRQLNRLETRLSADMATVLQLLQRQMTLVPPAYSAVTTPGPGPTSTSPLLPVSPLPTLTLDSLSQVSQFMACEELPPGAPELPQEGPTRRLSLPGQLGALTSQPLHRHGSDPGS
row,Structure (SMILES),"hERG current change (%, negative = inhibition) at 10uM [%]"
1,CN(CC(=O)Nc1cc(S(=O)(=O)N2CCCC2)ccc1Cl)Cc1cccs1,-16
2,Fc1cnc(N2CCOCC2)nc1N1CCc2ccccc21,-19.5
3,Cl.O=C1CSC(c2ccccc2F)N1CCN1CCCCC1 (stereo not shown),-10.6
4,COc1cccc(NC(=O)Cn2nc(Cc3cccnc3)c3ccccc3c2=O)c1,-34.6
5,COC(=O)CSc1nnc2n(-c3ccc(OC)cc3)c(=O)c3c4c(sc3n12)CCCCC4,-10.6
6,CC1CCC2(CC1)NC(=O)N(Cc1cccc(C(F)(F)F)c1)C2=O (stereo not shown),12.9
7,C/C(=N\N1C(C)CCCC1C)c1ccccc1O (stereo not shown),14.1
8,C[C@]12CC[C@H]3[C@@H](CC[C@]4(O)C[C@@H](O)CC[C@]34C=O)[C@@]1(O)CC[C@@H]2C1=CC(=O)OC1,14
9,CC(=O)Nc1cccc(C(=O)OC(C)C(=O)N2CCc3ccccc32)c1 (stereo not shown),-33.2
10,COc1ccc2nc(Nc3nc(CSc4nnnn4-c4ccccc4)cc(=O)[nH]3)nc(C)c2c1,-42.1
11,CCCCn1c2c(c(=O)n(C)c1=O)C(c1ccc(OC)cc1)N1CCCCCC1=N2 (stereo not shown),-21.9
12,CC(C)(CO)Nc1nc(N2CCCC2)nc(N2CCCC2)n1,-13.8
13,CC(=O)Nc1ccc(NC(=O)CC2SC(=O)N(CC(=O)c3ccccc3)C2=O)cc1 (stereo not shown),7.25
14,O=C(CSc1nc2ccccc2[nH]1)N1CCCCC1,-2
15,O=S(=O)(Nc1ccccn1)c1ccc(Br)cc1,-2.97
16,CCOc1ccc2nc(N3CCOCC3)nc(C)c2c1,3.2
17,NC(=O)C(=O)N/N=C/c1c2ccccc2cc2ccccc12,-11.1
18,COCCNC(=O)c1cc(S(=O)(=O)N2CCCCC2)ccc1N1CCOCC1,1.23
19,CCn1ncc([C@@H]2C[C@H]3CN(Cc4cccc(Cl)c4)C(=O)[C@]34CCCN24)c1C,-33
20,c1ccc(-c2noc(CC3CCCCC3)n2)nc1,6.32
21,CCOc1cccc(C(=O)NC(=S)Nc2ccc(N3CCCC3)cc2)c1,10.8
22,CCCCn1nnc(NC(=O)c2ccc(-c3ccccc3[N+](=O)[O-])o2)n1,-14.2

row,Structure (SMILES),"hERG current change (%, negative = inhibition) at 10uM [%]"
1,CN(C)CCOCCOc1ccc(Cl)cc1C(C)(C)C.O=C(O)C(=O)O,-37.3
2,Cl.OC(COCC1COc2ccccc2O1)CN1CCc2ccccc2C1 (stereo not shown),-64.9
3,Cc1cccc(NC(=O)CSc2ccc(-c3ccco3)nn2)c1,-59.5
4,CN1C(C(=O)NCc2ccc(OC(F)(F)F)cc2)CC2Cn3c(nc4cc(Cl)c(Cl)cc43)C21 (stereo not shown),-77.9
5,CC(C)CCn1cnc2c(oc3nc4c(cc32)CCCC4)c1=O,-16.6
6,C=CCN(c1ccccc1)S(=O)(=O)c1ccc2c(c1)NC(=O)C(C)C(=O)N2 (stereo not shown),-4.47
7,OCCC1CN(Cc2ccsc2)CCN1C1CCCC1 (stereo not shown),-9.06
8,COc1ccc(/C=C(\C#N)C(=O)OCC(=O)NCc2ccccc2Cl)cc1,6.86
9,Cc1cc(CN(C)C(=O)C2CCC(=O)N(CCc3cccc(F)c3)C2)on1 (stereo not shown),9.94
10,COc1ccccc1N(C)S(=O)(=O)c1ccc(Cl)c(C(=O)Nc2ccncc2)c1,-73.4
11,Cl.OC(COCc1ccccc1)CN1CCc2ccccc2C1 (stereo not shown),-25.7
12,Cc1ccnn1C(C)C(=O)O (stereo not shown),26.3
13,O=C(NCC1CCCO1)c1ccc(NC(=O)c2cccc([N+](=O)[O-])c2)cc1 (stereo not shown),3.68
14,O=C(Cc1ccccc1[N+](=O)[O-])Nc1ccccc1C(=O)N1CCCC1,23.2
15,Cc1cccc(N2C(S)=C(C#N)C(=O)NC23CCCCC3)c1,-7.13
16,COC(=O)/C(=C\c1cc(OC)c(OC)c(OC)c1)c1nc2ccccc2[nH]1.Cl,19
17,CCc1nnc(NC(=O)CSc2ncc(-c3ccccc3)n2C)s1,-0.226
18,CC(C)N(C(=O)COC(=O)c1ccc(O)cc1)C(C)C,-1.54
19,CNC(=O)COc1coc(CN2CCN(Cc3ccccc3)CC2)cc1=O,1.83
20,Cc1oc(-c2ccc(Cl)cc2)nc1CN1CCC(C(=O)NCC2CCCO2)CC1 (stereo not shown),-70.1
21,Nn1c(COc2ccccc2F)nnc1SCC(=O)NC1CC1,0.387
22,O=c1[nH]c(C2CCN(S(=O)(=O)c3ccc(F)cc3)CC2)nc2c1nnn2Cc1ccc2c(c1)OCCO2,11.1

row,Structure (SMILES),"hERG current change (%, negative = inhibition) at 10uM [%]"
1,CC(C)(C)n1cnc2cc(NCc3ccc(Br)cc3)ccc21,-69.2
2,COCCNc1ccc(-c2n[nH]c(=O)c3ccccc23)cc1[N+](=O)[O-],9.51
3,CCOC(=O)c1nn(-c2ccccc2C)c(=O)cc1OCC(=O)N1CCN(c2ccccc2)CC1,-24.6
4,COC(=O)c1cc(=O)nc2scc(C)n12,-23.1
5,O=C(c1cnn2c(C(F)F)cc(-c3ccccc3)nc12)N1CCc2ccccc2C1,-15.6
6,NC(=O)c1ccc(N2CCN(c3ccccc3F)CC2)c([N+](=O)[O-])c1,-25.5
7,COc1ccc(C2=NOC(C)(c3nnc(-c4ccncc4)o3)C2)cc1 (stereo not shown),1.73
8,O=C(Nc1nnc(CCN2CCCCC2)s1)c1cccc(Cl)c1,-10.8
9,Cc1cc(Oc2ccc(=O)n(C)n2)nc(SCc2ccccc2)n1,25.7
10,O=C(c1cnc2n(c1=O)CCS2)N1CCN(C(c2ccccc2)c2ccc(Cl)cc2)CC1 (stereo not shown),-52.4
11,Cc1ccc(CNC(=O)CC(C)S(=O)(=O)c2ccc3c(c2)NC(=O)CO3)cc1 (stereo not shown),-22.1
12,CCOc1ccc(Br)cc1S(=O)(=O)Nc1ccccc1N1CCOCC1,-15.8
13,O=C(Nc1ccccc1F)C1(c2ccccc2)CC1(Cl)Cl (stereo not shown),-70
14,CCC(C(=O)NC(C)(C)C)N(C(=O)Cn1nnc(-c2cccs2)n1)c1cnc2ccccc2c1 (stereo not shown),-13.3
15,N#CC1=C(Nc2ccccc2)SC=C(c2ccc(Br)cc2)N=C1N1CCOCC1,-64.7
16,COc1ccc(-n2c(/C=C/c3ccc(O)c(O)c3)nc3ccccc3c2=O)cc1,10.6
17,O=c1cc(CN2CCN(S(=O)(=O)c3ccccc3)CC2)nc2sccn12,-2.25
18,c1ccc(OCCN2CCN(Cc3nc(-c4ccc5c(c4)OCO5)no3)CC2)cc1,-51.5
19,CCCNC(=O)c1ccc2c(c1)ncn2-c1ccccc1OC,-60.3
20,COc1ccc(CN2CCN(C(=O)COc3ccc4ccccc4c3)CC2)c(OC)c1,-52.6
21,CCc1ccc(C(=O)NC(CC(C)C)C(=O)O)cc1 (stereo not shown),-2.4
22,C=CCNC(=S)NCC1COc2ccccc2O1 (stereo not shown),19.6

row,Structure (SMILES),"hERG current change (%, negative = inhibition) at 10uM [%]"
1,Cc1ccc(N(C)S(=O)(=O)c2csc(C(N)=O)c2)cc1C,-14.8
2,CCc1ccc(-c2cc(C(=O)NCCCn3ccnc3)c3ccccc3n2)s1,-73.6
3,Cc1ccc(C(O)(CNCc2ccccc2)c2ccccc2)cc1 (stereo not shown),-33.9
4,Cc1ccc2nc(SCC(=O)N3c4ccccc4CC3C)c(C)cc2c1 (stereo not shown),7.54
5,C/C(CC(=O)NC(C)(C)C)=N\NC(N)=S,20
6,COc1cc(C(=O)NC2CCN(Cc3nnnn3Cc3ccc(F)cc3)CC2)cc(OC)c1OC,-0.888
7,COc1cc(/C=N/Nc2ncc(C(F)(F)F)cc2Cl)cc(OC)c1O,-64.8
8,COCc1ccc(C(=O)N(C)CC2CCCN(CCc3ccc(Cl)cc3)C2)o1 (stereo not shown),-78.9
9,Cc1ccc(OCCC(=O)OCC(=O)Nc2ccc3[nH]c(=O)[nH]c3c2)cc1,-20.3
10,O=C(Nc1cccc(S(=O)(=O)N2CCOCC2)c1)C1CCCC1,-4.03
11,CC(C)N(O)C(=O)NC(C)(C)C,11.5
12,CC(NCC1(N2CCOCC2)CCCCC1)C(=O)N1CCc2ccccc21.O=C(O)C(=O)O (stereo not shown),-5.73
13,CC(C)n1cc(CN2CCCC(CO)(Cc3cccc(Cl)c3)C2)cn1 (stereo not shown),-24
14,CCCCN1C(=O)C(C)=C(C)C1OCCc1ccc(OC)c(OC)c1 (stereo not shown),18.2
15,CCN(CC)CCCn1c(=S)[nH]c2cc(C(=O)OC)ccc2c1=O,-33
16,CCc1ccc(C(C)NC(=O)/C(C#N)=C\c2cn[nH]c2-c2ccccc2)cc1 (stereo not shown),-1.91
17,O=C(Nc1ccccc1Cl)C1CCCN(c2ncnc3c2nc2n3CCCCC2)C1 (stereo not shown),-59.4
18,CCCCn1c(-c2csc(CCC)c2)n[nH]c1=S,14.8
19,COc1cccc(Nc2nnc(Cc3cccnc3)c3ccccc23)c1,-75.8
20,O=C(NC(NNc1ccc([N+](=O)[O-])cc1)(C(F)(F)F)C(F)(F)F)c1ccc(F)cc1,-2.67
21,O=C(COC(=O)c1cccc(F)c1)NC1CC1,41.8
22,Cc1cccn2c(=O)c3cc(C#N)c(=NC(=O)c4ccccc4)n(Cc4ccco4)c3nc12,-40.3
